{"source": "paper PMC6919601", "about": "“Identification of Plasmodium dipeptidyl aminopeptidase allosteric inhibitors by high throughput screening” (PLoS ONE, 2019)", "note": "About 230 (0.21%) of roughly 110,000 compounds showed an effect of 50% or more. The sample holds strong results, similar compounds and a random draw of the others, so the mix is not that of the screen.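 Note: 30 min substrate incubation versus DMSO and 10 µM JCP410 controls.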", "data": [{"target": "DPAP1 (Plasmodium falciparum, UniProt Q8IIJ9)", "sequence (Q8IIJ9 whole entry, looked up)": "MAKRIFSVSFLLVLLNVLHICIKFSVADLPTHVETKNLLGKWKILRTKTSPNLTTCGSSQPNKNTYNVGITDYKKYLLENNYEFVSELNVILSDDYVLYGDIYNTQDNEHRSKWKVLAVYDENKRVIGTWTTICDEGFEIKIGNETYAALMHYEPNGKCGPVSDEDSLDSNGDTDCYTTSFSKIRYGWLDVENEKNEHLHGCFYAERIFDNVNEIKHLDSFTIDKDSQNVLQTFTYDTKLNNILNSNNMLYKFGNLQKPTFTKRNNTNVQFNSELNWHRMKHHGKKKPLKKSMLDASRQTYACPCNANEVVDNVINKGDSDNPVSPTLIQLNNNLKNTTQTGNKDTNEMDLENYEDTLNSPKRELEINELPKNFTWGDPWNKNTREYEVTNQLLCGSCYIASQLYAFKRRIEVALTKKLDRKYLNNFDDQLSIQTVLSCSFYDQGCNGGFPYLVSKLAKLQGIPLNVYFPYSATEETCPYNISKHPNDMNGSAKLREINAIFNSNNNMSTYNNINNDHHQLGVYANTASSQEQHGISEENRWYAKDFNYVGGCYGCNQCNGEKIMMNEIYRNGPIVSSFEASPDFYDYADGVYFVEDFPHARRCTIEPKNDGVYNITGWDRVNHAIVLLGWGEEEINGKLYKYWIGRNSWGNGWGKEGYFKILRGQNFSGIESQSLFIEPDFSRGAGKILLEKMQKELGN", "test": "primary screen, percent inhibition; read by cleavage of a fluorogenic dipeptide substrate; higher = more effect of the substance", "parameters": "species or system P. falciparum D10 trophozoite lysates; single well", "units": {"% Inhibition @ 10 uM": "%"}, "values": [{"smiles": "Cc1ccc(NS(=O)(=O)c2ccc(NC(=O)COc3ccccc3)cc2)c(C)c1", "% Inhibition @ 10 uM": -4.7}, {"smiles": "COc1cc2c(CC(=O)Nc3ccccc3)c(O)c(C)c(NCc3ccccc3)c2cc1OC", "% Inhibition @ 10 uM": 13.4}, {"smiles": "O=C(NC1CCCC1)c1ccc(Cl)c([N+](=O)[O-])c1", "% Inhibition @ 10 uM": -4.91}, {"smiles": "COc1ccc(C2=NN(CCc3ccccn3)C(=O)C2)cc1", "% Inhibition @ 10 uM": -4.06}, {"smiles": "N#Cc1c(-c2ccc3c(c2)OCO3)cc(-c2ccccc2)nc1S", "% Inhibition @ 10 uM": 11.7}, {"smiles": "Cc1cccc(Cc2c(C)nc3c(C(=O)NCCc4ccccc4)cnn3c2C)c1", "% Inhibition @ 10 uM": -16.3}, {"smiles": "O=C(NCc1ccc(F)cc1)c1noc2c1CCc1ccccc1-2", "% Inhibition @ 10 uM": -9.28}, {"smiles": "CCOC(=O)/C=C(\\C)N1N=C2c3ccc(OC)cc3CCC2C1c1ccc(F)cc1", "note": "(stereo not drawn)", "% Inhibition @ 10 uM": -1.77}, {"smiles": "N#Cc1c(-c2cccs2)cc(-c2ccccc2)nc1S", "% Inhibition @ 10 uM": 20.6}, {"smiles": "O=C(C1CCCC1)N1CCN(C(c2ccccc2)c2ccccc2)CC1", "% Inhibition @ 10 uM": 0.795}, {"smiles": "CCOC(=O)N1CCN(C(=O)Cc2c(C(=O)O)n(C)c3ccccc23)CC1", "% Inhibition @ 10 uM": 2.84}, {"smiles": "N=C(Cc1cccc2ccccc12)NOC(=O)c1cccs1", "% Inhibition @ 10 uM": 3.66}, {"smiles": "COc1cc(NC(=O)C(C)Oc2ccccc2)cc(OC)c1", "note": "(stereo not drawn)", "% Inhibition @ 10 uM": -2.8}, {"smiles": "CCC(=O)Nc1ccc(Oc2ccc(NC(=O)CC)c(NC(=O)CC)c2)cc1", "% Inhibition @ 10 uM": 8.21}, {"smiles": "CCCCN(C)C(=O)CCNC(=O)Cn1ccc2ccccc2c1=O", "% Inhibition @ 10 uM": 7.85}, {"smiles": "c1ccc(-c2nc3c4cnn(-c5ccccc5)c4ncn3n2)cc1", "% Inhibition @ 10 uM": -6.09}, {"smiles": "Cc1ccc(COc2ncnc3[nH]cnc23)c(C)c1", "% Inhibition @ 10 uM": -3.09}, {"smiles": "Cc1cc(S(=O)(=O)N2CCC(n3c(O)nc4ccccc43)CC2)ccc1-n1cnnn1", "% Inhibition @ 10 uM": -0.671}, {"smiles": "CCOC(=O)CSc1nc(N)c(C#N)c(CC)c1C#N", "% Inhibition @ 10 uM": 20.6}, {"smiles": "Cn1c(S)nc2c(=O)oc3ccccc3c21", "% Inhibition @ 10 uM": 56.8}, {"smiles": "CCOc1ccc(C(=O)Nc2ccc(-c3nc4ncccc4o3)cc2)cc1Cl", "% Inhibition @ 10 uM": -4.82}, {"smiles": "N#Cc1sc2nc(-c3cccs3)cc(C(F)(F)F)c2c1N", "% Inhibition @ 10 uM": -2.32}, {"smiles": "COc1cc(CN2CCN(c3cccc(C)c3C)CC2)cc(OC)c1", "% Inhibition @ 10 uM": 55.4}, {"smiles": "COCCN1C(=O)c2ccccc2C(C(=O)Nc2ccc(Cl)cn2)C1c1cccs1", "note": "(stereo not drawn)", "% Inhibition @ 10 uM": 4.33}, {"smiles": "Cc1cc2ccccc2n1CCNC(=O)C(c1ccccc1)c1ccccc1", "% Inhibition @ 10 uM": -4.89}, {"smiles": "Cc1sc2[nH]c(=S)n(-c3ccccc3)c(=O)c2c1C", "% Inhibition @ 10 uM": 72.2}, {"smiles": "COc1ccc(-c2cc(-c3ccccc3)nc(S)c2C#N)cc1", "% Inhibition @ 10 uM": 43.3}, {"smiles": "CCc1nc(N)c(C#N)c(-c2ccc(Br)s2)c1C", "% Inhibition @ 10 uM": -3.13}, {"smiles": "COc1ccc(-c2ccc(C(=O)N3CCOCC3)cc2)cc1", "% Inhibition @ 10 uM": 85.3}, {"smiles": "Cc1ccc(S(=O)(=O)c2cc3c(=O)n4ccccc4nc3n(CCO)c2=N)cc1", "% Inhibition @ 10 uM": -4.59}, {"smiles": "CCOC(=O)C1=C(c2ccccc2)Nc2ncnn2C1c1cccc(O)c1", "note": "(stereo not drawn)", "% Inhibition @ 10 uM": 3.8}, {"smiles": "O=C(O)CN1C(=O)c2cc(Cl)c(Cl)cc2C1=O", "% Inhibition @ 10 uM": 3.67}, {"smiles": "CCOC(=O)N1CCC(NC(=O)Cc2cn(C)c3ccccc23)CC1", "% Inhibition @ 10 uM": -2.41}, {"smiles": "Cc1cccc(CCNC(=O)c2cc3c(s2)-c2ccccc2OC3)c1", "% Inhibition @ 10 uM": -4.85}, {"smiles": "Cc1cc(C)n(CC(O)Cn2c3ccccc3c3ccccc32)n1", "note": "(stereo not drawn)", "% Inhibition @ 10 uM": -10.2}, {"smiles": "O=C(c1nc2ccccc2s1)c1conc1C(=O)c1cccs1", "% Inhibition @ 10 uM": 4.03}, {"smiles": "Cc1ccc(CNC(=O)c2noc3c2COc2ccccc2-3)cc1", "% Inhibition @ 10 uM": 72.8}, {"smiles": "CCn1c2ccccc2c2nnc(N3CCC(C)CC3)nc21", "% Inhibition @ 10 uM": -3.1}, {"smiles": "CN(C)CCN(C)C1CCN(Cc2ccccc2)CC1", "% Inhibition @ 10 uM": 0.162}, {"smiles": "Cn1nc(C(=O)NCc2ccc3c(c2)OCO3)c2c1-c1ccccc1S(=O)(=O)C2", "% Inhibition @ 10 uM": -3.8}, {"smiles": "Cc1nc(SCC(=O)O)c(C#N)c(C)c1C", "% Inhibition @ 10 uM": 72.9}, {"smiles": "Cc1nnc2c(Oc3ccc(-c4ccccc4)cc3)nc3ccccc3n12", "% Inhibition @ 10 uM": -7.23}, {"smiles": "O=C(/C=C/c1ccco1)c1ccc(C(=O)/C=C/c2ccco2)cc1", "% Inhibition @ 10 uM": -0.268}, {"smiles": "CCn1c(=S)[nH]c2sc3c(c2c1=O)CCCC3", "% Inhibition @ 10 uM": 42.2}, {"smiles": "CC(C)(C)C1CCC(OC(=O)CCC(=O)Nc2ccccc2)CC1", "note": "(stereo not drawn)", "% Inhibition @ 10 uM": 3.16}, {"smiles": "COc1ccc(C2C3CCc4cc(OC)ccc4C3=NN2/C(C)=C/C(C)=O)cc1", "note": "(stereo not drawn)", "% Inhibition @ 10 uM": 58.5}, {"smiles": "CC(=O)c1ccc(N2CCN(Cc3ccc(C)cc3C)CC2)cc1", "% Inhibition @ 10 uM": -5.11}, {"smiles": "CCOC(=O)/C(C#N)=C/c1c(Oc2cccc(C)c2C)nc2ccccn2c1=O", "% Inhibition @ 10 uM": 77.8}, {"smiles": "N=C(NOC(=O)C12CC3CC(CC(C3)C1)C2)c1ccc(Cl)cc1", "% Inhibition @ 10 uM": -0.597}, {"smiles": "COc1ccc(C2=NN3C(C2)c2cc(Cl)ccc2OC3(C)C)cc1", "note": "(stereo not drawn)", "% Inhibition @ 10 uM": 50.9}, {"smiles": "COc1ccc(-c2cc(-c3ccccc3)nc3sc(C(N)=O)c(N)c23)cc1", "% Inhibition @ 10 uM": 76}]}]}
